Source: PubChem (National Center for Advancing Translational Sciences (NCATS))
Shown are actives, neighbours in structure and some others; about 19% of the full set was active somewhere.
TDP1 cell CPT: DT40-hTDP1 cell growth loss with CPT. chicken DT40 Tdp1-/-;hTDP1 cells + 20 nM CPT, ATP luminescence, 48 h. Potency, µM (top dose mostly 46.2 µM), for inactives: at the highest dose activity change, negative = growth inhibition, actives largely listed as inhibitors. hit rate 12% among 420,000. AID 686979; further: potency means the concentration at half of the fitted maximal effect; nearly all actives have a fitted effect of over 55% in size
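Cell growth measured by CellTiter-Glo luminescence after a minimum 48 h, 37 C compound exposure with 20 nM CPT in Tdp1-knockout DT40 cells stably expressing hTDP1, seeded 400/well; qHTS titration format.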
HT1080 IDH1KD tx: HT-1080 IDH1 knockdown cell toxicity (counter line). HT-1080 IDH1 knockdown viability, ATP luminescence, 48 h. Potency, µM (top dose mostly 46.1 µM), without a hit: top-dose activity, negative = toxicity, actives largely listed as cytotoxic. hit rate 2% among 360,000;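 further: potency means the concentration at half of the fitted maximal effect; 0% = DMSO wells and -100% = cell-free medium wells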
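IDH1KD HT-1080 cells, 750/well, RPMI + 5% FBS; compound pinned after 2 h settling; 48 h, 37 °C; CellTiter-Glo luminescence; % activity normalised to DMSO and no-cell wells; curves fitted, classed by r2 and efficacy.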
IL1B secr inh: inflammasome signaling inhibition, IL-1 beta readout | THP-1 LPS/ATP IL-1B secretion, AlphaLISA, 16 h; active compounds read low | activity change, % at 57.5 µM | hit rate 4.7% among 360,000 | AID 743279; in the data active means activity change below about -50%; inconclusive means mostly about -30% to -49%
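THP-1 cells pretreated 1 hr with compounds (up to 57.5 uM final), then stimulated with LPS (250 ng/mL final) plus ATP (1.25 mM final); secreted IL-1B measured by AlphaLISA after 16 hr, decreased signal indicating inhibition.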
TDP1 cell noCPT: qHTS for Inhibitors of human tyrosyl-DNA phosphodiesterase 1 (TDP1): qHTS in cells in absence of CPT; DT40 Tdp1-/- hTDP1 cells, no CPT, ATP luminescence, 48 h; Potency, µM (titrated, usually from 46.2 µM), without a hit: top-dose activity change, negative = growth inhibition, usual class: inhibitors; hit rate 15% among 420,000; AID 686978, 2013; further: potency means the concentration at half of the fitted maximal effect; nearly all actives have a fitted effect of over 55% in size
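Readout: luminescence from CellTiter-Glo after 30 min in the dark at RT. Cells: DT40 Tdp1-/- with stable hTDP1, 400/well. Exposure: compounds alone, ≥48 hr, 37 °C.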
HT1080NT lethal: kills 2HG-producing HT-1080-NT fibrosarcoma cells. HT-1080-NT fibrosarcoma viability, CellTiter-Glo ATP luminescence, 48 h. Potency, µM (titrated, usually from 46.1 µM), for the others: at the top dose activity, negative = less viability, most hits filed as cytotoxic. hit rate 1.6% among 360,000;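 further: NT is the 2HG producing partner of a matched IDH1 knockdown line; potency means the concentration at half of the fitted maximal effect; 0% = DMSO-treated cells and -100% = media-only wells without cells; nearly all actives have a fitted effect of over 55% in size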
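HT-1080-NT fibrosarcoma cells (2HG-overproducing), 750 cells/well in RPMI with 5% FBS, dosed after 2 h and incubated 48 h at 37C. CellTiter-Glo luminescence normalized to DMSO and no-cell wells; concentration-response curves fitted and classed.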
Active calls of the source: *; ? = inconclusive; . = no result given; [ ] = dose if it differs, or a comment. Unless noted, the call rests on the fitted dose curve; in most records, active means well fitted curve in the direction sought with a large enough effect; inconclusive means small, poorly fitted or top-dose-only effect, or another doubt; inactive means no such curve, though single readings can be large; an effect the other way counts as inactive or inconclusive. Unless noted, on the % scale 0 is the no-effect control and ±100 the full control effect.

SMILES	TDP1 cell CPT	HT1080 IDH1KD tx	IL1B secr inh	TDP1 cell noCPT	HT1080NT lethal
CC1(c2nnnn2-c2ccc3c(c2)OCCO3)CCC(=O)N1CCc1ccccc1F (configuration not stated)	?	11%	6	?	10%
O=Cc1cn(CC(=O)N2CCCc3ccccc32)c2ccccc12	5.8µM*	-16%	19	5.8µM*	-9%
COc1cccc(-c2cc(NC=O)c3ncc(-c4cc(OC)c(OC)c(OC)c4)n3c2)c1	0.52µM*	?	106	0.58µM*	?
Cc1csc2nc(COC(=O)CNC(=O)c3ccccc3Cl)cc(=O)n12	-17%	.	.	-25%	.
CCCOc1ccc(C(=O)NNC(=S)NC(C)=O)cc1	2.6µM*	7.1µM*	63	3.3µM*	7.1µM*
O=C(O)CC/C(=N\Nc1ccc([N+](=O)[O-])cc1)c1ccccc1	5%	-13%	7	7%	-18%
CC(=O)Nc1ccc(CN2CCN(CCc3ccccc3)C(CCO)C2)cc1 (configuration not stated)	13%	-2%	-79*	-9%	-14%
CCOCC(=O)NC1CCc2cc(OC(=O)COCC)c(OC)c(OC)c2-c2ccc(SC)c(=O)cc21 (configuration not stated)	0.023µM*	0.15µM*	27	0.15µM*	0.073µM*
COc1cccc(C2C(C(=O)OC(C)C)=C(C)N=c3s/c(=C\c4ccc(C(=O)O)cc4)c(=O)n32)c1 (configuration not stated)	-20%	-18%	-7	18µM*	-13%
Cc1cc(/C=N/NC(=O)c2cccc(F)c2)c(C)n1-c1ccccc1	?	-28%	-26	29µM*	-29%
Cc1ccc(-n2cccc2C(=S)N=P(N(C)C)(N(C)C)N(C)C)cc1	2.1µM*	8.2µM*	-59*	1.6µM*	?
COc1cccc(C2C(C(=O)Nc3ccccc3)=C(C)N=c3s/c(=C/c4ccc(OCC(=O)O)cc4)c(=O)n32)c1 (configuration not stated)	5%	12%	1	-19%	3%
Cc1nnc(NC(=O)C2CC(=O)N(Cc3ccccc3)C2)s1 (configuration not stated)	-1%	5%	-6	-1%	?
Cc1ccc(-c2csc(C(C)(O)c3ccc(F)c(F)c3)n2)cc1C (configuration not stated)	?	?	5	-26%	?
NNc1nnnc2c1sc1nc(N3CCOCC3)c3c(c12)CCCC3	?	6%	0	?	-4%
O=S(=O)(c1ccc2ccccc2c1)N1CCN(c2ccc(O)cc2)CC1	6.5µM*	?	29	8.2µM*	-25%
O=C(N[C@H]1C/C=C\C[C@@H](CC(=O)N(CCO)Cc2ccccc2)C(=O)N2CCC[C@H]2COC1=O)OCC1c2ccccc2-c2ccccc21	13µM*	3%	33	18µM*	9%
CCN1CCN(C2=C(Cl)C(=O)N(Cc3ccccc3)C2=O)CC1	23µM*	0%	-21	?	4%
CCCSc1cc(N2CCN(C)CC2)nc(-c2ccc(OC)cc2)n1	?	?	-57*	?	?
CCC(CC)C(=O)N(C)c1c(C)nc2c(OCc3ccccc3C(=O)OC)cccn12	?	-8%	21	16µM*	-14%
Cc1cc(C)c(S(=O)(=O)NCCc2sc3nc(-c4ccc(F)cc4)nn3c2C)c(C)c1	?	.	.	21µM*	.
Cc1ccc(-n2c(SCC(=O)NCc3ccccc3)nc3c([nH]c4ccccc43)c2=O)cc1	?	.	.	-29%	.
CCC(=O)c1ccc(OCC(=O)Nc2cccc(S(=O)(=O)N3CCCCCC3)c2)cc1	7.3µM*	-29%	4	5.2µM*	-10%
COc1ccc(-n2c3c(cc(C#N)c2=O)C(=O)CCC3)cc1	-2%	-1%	-10	-5%	0%
COC(=O)c1ccc2nc(-c3ccco3)c(Cc3cccc(F)c3)n2c1	16µM*	?	28	18µM*	?
SMILES	TDP1 cell CPT	HT1080 IDH1KD tx	IL1B secr inh	TDP1 cell noCPT	HT1080NT lethal
CC(C)(C)OC(=O)C1=CC[C@@H](c2ccc(Cl)c(Cl)c2)N(S(=O)(=O)c2ccc(F)cc2)[C@H]1c1cccc(F)c1	?	22%	3	15µM*	16%
COc1ccc(/C=N/NC(=O)c2cc(-c3ccccc3)nc3ccccc23)c(C(=O)O)c1OC	-16%	-15%	1	-23%	1%
CC(C)C[C@H]1CN([C@@H](CC(C)C)CN2CCC[C@@H]2CN2C(=O)C(=O)NC[C@@H]2Cc2ccccc2)C(=O)C(=O)N1CC1CCCCC1	?	2%	?	?	2%
O=C(CSc1nnc(-c2ccncc2)n1Cc1ccco1)N1c2ccccc2Sc2ccc(Cl)cc21	15µM*	0%	-74*	-21%	0%
CC(=O)Nc1ccc(S(=O)(=O)N2CCN(c3ncccn3)CC2)cc1	-26%	-6%	9	-28%	-1%
O=C(Cn1nnc(-c2ccccc2)c1COc1ccc2ccccc2c1)NCC1CC1	18µM*	-5%	-9	?	-9%
COC(=O)N[C@H](C(=O)N[C@@H](Cc1ccccc1)[C@@H](O)CN(Cc1ccc(-c2ccccn2)cc1)NC(=O)[C@@H](NC(=O)OC)C(C)(C)C)C(C)(C)C	-17%	.	.	-12%	.
Cc1ccc(Nc2nnns2)cc1	-22%	13%	-19	-35%	8%
Cc1ccc(S(=O)(=O)N2CCN(C(=O)c3c(C)nn(-c4ccccc4)c3Cl)CC2)cc1	?	20%	-54*	?	-1%
OCCN1CCN(c2nc(-c3ccccc3)c3cc(Cl)ccc3n2)CC1	?	?	-52*	23µM*	?
Cc1ccc(C2CC(C(F)(F)F)n3nc(C(=O)NCc4c(C)nn(C)c4C)c(Cl)c3N2)cc1 (configuration not stated)	4.6µM*	?	-13	5.2µM*	?
O=C(NCc1ccccc1)[C@@H]1CCCN1C(=O)[C@@H]1CCCN1C(=O)c1cccs1	-44%	20%	-57*	-41%	10%
CC(=O)Nc1ccc2nc(SCC(=O)N3CCOCC3)sc2c1	6%	2%	11	-1%	1%
CN(C)c1ccc(O)c2c1CC1CC3[C@@H](N(C)C)C(=O)C(C(N)=O)=C(O)[C@]3(O)C(=O)C1=C2O (some centres not stated)	8.2µM*	.	-8	3.7µM*	.
Cn1cc(C(=O)O)c(=O)c2cc(S(=O)(=O)N3CCCCC3)ccc21	-22%	.	.	?	.
COC(=O)CNC(=O)CSc1nc2sc(-c3ccccc3)cc2c(=O)n1-c1ccccc1	?	-2%	-66*	-27%	-1%
CN1CCN(c2ccc3c(c2)OC[C@@H](Cc2ccccc2)NS3(=O)=O)CC1	-17%	11%	0	?	8%
COc1ccc(C(=O)NC2CCN(S(=O)(=O)c3ccc(F)cc3)CC2)cc1	0%	-2%	-7	8%	3%
Cc1ccc(C(=O)NCCCc2ccccc2)c(Cl)c1	14%	2%	-13	8%	11%
O=C(c1ccco1)N1CCN(C(=O)c2cc(-c3ccncc3)nc3ccc(Br)cc23)CC1	21µM*	-1%[9.24 µM]	0	9.2µM*	-1%
